Source: PubChem
Sampled rows, rich in hits. Any-hit rate of the full collection: about 21%.
CYP2C9 inh = blocks human cytochrome P450 2C9 | P11712 | CYP2C9 Supersomes, luciferin-H conversion, luminescence | inhibition, % at 5 µM | actives 20% (n = 96,000) | AID 777;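 active means blocking of liver enzyme CYP2C9 beyond about 50% at 5 µM, limit read from the data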
Target sequence (P11712 whole entry, looked up): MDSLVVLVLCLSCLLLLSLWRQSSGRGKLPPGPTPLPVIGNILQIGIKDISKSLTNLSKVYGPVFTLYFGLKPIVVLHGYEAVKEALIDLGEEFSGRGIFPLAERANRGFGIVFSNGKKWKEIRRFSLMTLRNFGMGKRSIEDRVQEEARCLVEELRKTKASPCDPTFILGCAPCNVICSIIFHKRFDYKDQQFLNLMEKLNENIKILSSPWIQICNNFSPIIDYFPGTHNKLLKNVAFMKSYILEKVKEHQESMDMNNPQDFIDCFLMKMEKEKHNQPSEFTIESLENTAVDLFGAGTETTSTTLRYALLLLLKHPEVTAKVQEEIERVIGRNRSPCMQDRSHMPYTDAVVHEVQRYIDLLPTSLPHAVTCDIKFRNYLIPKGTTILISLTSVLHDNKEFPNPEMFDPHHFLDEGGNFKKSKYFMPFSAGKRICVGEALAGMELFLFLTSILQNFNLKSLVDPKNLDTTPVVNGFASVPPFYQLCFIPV
CYP2C19 inh = inhibitors of human CYP2C19. CYP2C19 Supersomes, luciferin-H EGE luminescence, 30 min. inhibition, % at 5 µM. actives 21% (n = 96,000);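 active means CYP2C19 inhibition above a set limit at 5 µM in the primary screen, cut at about 50% in these data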
MRP1 act = activates MRP-1; AID 799; H69AR cells + doxorubicin, viability rescue, CellTiter-Glo; viability increase, % at 10 µM; actives 0.61% (n = 140,000);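 active means viability gain under doxorubicin at or above a set limit, the compound median plus 3 SD, cut at about 4.7% in these data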;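 further: MRP-1 overexpressing cells given doxorubicin 25 µM after compound pretreatment; 18-22 h compound pretreatment then 72 h with doxorubicin before readout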
CYP2C19 activ = activators of human cytochrome P450 2C19; P33261; recombinant CYP2C19, luciferin-H EGE luminescence; hits give high values; 0 = fully inhibited enzyme, 1 = untreated enzyme; activation factor at 5 µM; 96,000 tested, under 10 active;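 active means activation factor of at least 2 at 5 µM in the primary screen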
CYP2C9 act = activators of human CYP2C9; P11712; recombinant CYP2C9, luciferin-H conversion, luminescence; hits give high values; factor 1 = untreated enzyme, 0 = blocked; activation factor at 5 µM; actives 1.4% (n = 96,000); AID 1024;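 active means activation factor of 2 or more for CYP2C9 at a 5 µM dose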
MRP reversal = MRP-mediated drug resistance reversal; H69AR cells + 2 uM doxorubicin, CellTiter-Glo, 72 h; AID 602; actives 0.04% (n = 85,000); differential viability (reversal), % at 10 µM;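 active means viability drop by adding the cancer drug above about 55%, with treated viability meeting a 40% cutoff, limit read from the data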;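 further: larger differential means the compound sensitizes cells more to doxorubicin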
A number is an active result; 0 = inactive; - = no result given.

SMILES	CYP2C9 inh	CYP2C19 inh	MRP1 act	CYP2C19 activ	CYP2C9 act	MRP reversal
COc1ccc(NC(=O)CCN2CCN(S(=O)(=O)c3ccc(C(C)C)cc3)CC2)cc1	65.9	0	0	0	0	0
CCCn1c(NCc2cc(C)ccc2O)nc2ccccc21	0	53	0	0	0	0
O=C(COc1ccc(Br)cc1)N(Cc1ccccc1)c1ccccn1	-	-	0	-	-	-
Cc1ccc(C(=O)OCC(=O)c2c[nH]c3ccccc23)cc1	-	-	0	-	-	-
CN1CCN(CCCNC(=O)CCCOc2cc(=O)n(C)c3ccccc23)CC1	0	0	0	0	0	0
O=[N+]([O-])c1cccc(C2=NC(c3ccccc3)CO2)c1 (stereo not given)	-	-	0	-	-	-
CNC(=S)Nc1cc(C(F)(F)F)ccc1Cl	-	-	0	-	-	-
COCCNCC(=O)C12CC3CC(CC(C3)C1)C2	0	0	0	0	0	0
CC(C)OC(=O)CCc1nc2ccccc2[nH]c1=O	0	76.0	0	0	0	0
CC1(C)CC(=O)C=C(Nc2cc(-c3ccccc3)[nH]n2)C1	53	0	0	0	0	0
COc1cc(NS(=O)(=O)c2ccc(NC(=O)COc3ccccc3C)cc2)nc(OC)n1	91	0	0	0	0	0
CC1CN(C(=O)c2ccn(C)n2)CC(C)O1 (stereo not given)	-	-	0	-	-	-
COC(=O)c1ccccc1NC(=O)C1CC(=O)N(c2ccc(C)cc2)C1 (stereo not given)	56.6	0	0	0	0	0
CCOC(=O)C1=C(Nc2ccccc2)CC(C)(O)C(C(=O)OCC)C1c1ccc(Br)cc1 (stereo not given)	-	-	0	-	-	-
COc1ccc(/C=C(/NC(=O)c2ccccc2)C(=O)NC2CCS(=O)(=O)C2)cc1 (stereo not given)	-	-	0	-	-	-
Cc1cc(S(=O)(=O)Nc2nc(CN3CCOCC3)nc3sc4c(c23)CCCC4)ccc1F	87.9	59.8	0	0	0	0
[O-][n+]1onc2c3cc(-c4ccccc4)nnc3ccc21	0	0	0	0	0	0
Cc1cc(NC(=O)c2cc(-c3ccccc3)on2)no1	0	0	0	0	0	0
Cn1nc(Oc2nc(N3CCOCC3)nc(N3CCOCC3)n2)ccc1=O	0	0	0	0	0	0
CC1(CCc2ccc(O)cc2)NC(=O)NC1=O (stereo not given)	0	0	0	0	0	0
O=C(c1ccc(Cl)cc1)N1CCN=C1c1ccccc1	-	-	0	-	-	-
Cc1ccc(OCCn2c(C3CC(=O)N(Cc4ccccc4)C3)nc3ccccc32)cc1 (stereo not given)	84	0	0	0	0	0
O=C(CSc1ccc(Cl)cc1)Nc1ccc(NC(=O)c2ccco2)cc1	0	0	0	0	0	-
O=C(Nc1ccc(N2CCCC2)c(Cl)c1)c1ccccc1[N+](=O)[O-]	-	-	0	-	-	-
COc1ccc(-n2c(Cc3cccn3C)nnc2SCC(=O)Nc2ccc(F)cc2F)cc1	55	0	0	0	0	0
SMILES	CYP2C9 inh	CYP2C19 inh	MRP1 act	CYP2C19 activ	CYP2C9 act	MRP reversal
Cc1ccc(NC(=O)C(Nc2cccc(C)c2)c2ccccc2)cc1 (stereo not given)	-	-	0	-	-	-
Cc1cccc(C(C)(C)C)c1OCCCCN1CCCC1	0	0	0	0	0	0
CCn1cc(C(=O)O)c(=O)c2cnc(N3CCN(C(=O)Nc4ccccc4)CC3)nc21	-	-	-	-	-	0
C=C(C)CSc1nnc(CCNC(=O)OC(C)(C)C)o1	0	87	0	0	0	0
CCCS(=O)(=O)N1CCCC(C(=O)NCCCN(C)c2ccccc2)C1 (stereo not given)	0	0	0	0	0	0
COc1cc(SC)ccc1C(=O)NCC1CCCO1 (stereo not given)	0	59.5	0	0	0	0
CC(=O)c1sc2nc(-c3cccs3)cc(C(F)(F)F)c2c1N	67.2	57.6	0	0	0	0
Cc1ccc(NC(=O)CSc2ncc(-c3ccccc3)n2C(=O)c2ccccc2)cc1	58.7	69.3	0	0	0	-
CCOC(=O)c1c(NC(=O)CSc2nnnn2-c2ccc(OC)cc2)sc(C)c1C	0	0	0	0	0	0
COc1cccc(NC(=O)[C@@H]2CCCN2C(=O)C2CCN(S(=O)(=O)c3ccc(C)cc3)CC2)c1	0	0	0	0	0	0
CCOc1ccc(/C=C2\C(=O)c3ccccc3OC2c2ccccc2)cc1 (stereo not given)	0	51.5	0	0	0	-
C=CCn1c2ccccc2c2nnc(SCc3ccc4nonc4c3)nc21	84	84	0	0	0	0
COCCOC(=O)c1c(C)oc2ccc(OC(=O)c3cccs3)cc12	98	71	0	0	0	0
